The test system of assay [1] is XIP peptide (Xip251-270) binding. The assay can be described thus: small-molecule binders of XIP peptide, primary screen, biochemical, small-molecule microarray, fluorescence 635/667 nm, 0.1 µg/mL protein (AID 1182). As to conditions: fluorescent protein binding, 635 nm, higher = more signal, called active from +8 up or from −8 down.
In assay [2] the test system is XIP peptide (Xip251-270). The assay can be described thus: small-molecule binders of XIP peptide, primary screen, biochemical, small-molecule microarray, fluorescence 635/667 nm, 0.5 µg/mL protein (AID 1183). As to conditions: small-molecule microarray binding, fluorescence 635 nm; higher = more signal.
Assay [3] is described as follows: Plasmodium falciparum growth inhibition, primary screen, strain 3D7, DAPI fluorescence, 100 nL (AID 1184).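 Note: parasites grown inside human red blood cells in medium with human serum.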 To be noted: P. falciparum 3D7 growth, 3 d, higher = more signal.
The target in assay [4] is Homeobox protein Hox-A13 (Mus musculus) (UniProt Q62424). The assay is described as follows: inhibitors of HoxA13-DNA binding, primary screen, biochemical, fluorescence polarization, labeled oligonucleotide (AID 1185). To be noted: 15 min, higher = more signal, called active from +8 up or from −8 down.
Sequence of Homeobox protein Hox-A13 (Mus musculus) (Q62424 whole entry, looked up): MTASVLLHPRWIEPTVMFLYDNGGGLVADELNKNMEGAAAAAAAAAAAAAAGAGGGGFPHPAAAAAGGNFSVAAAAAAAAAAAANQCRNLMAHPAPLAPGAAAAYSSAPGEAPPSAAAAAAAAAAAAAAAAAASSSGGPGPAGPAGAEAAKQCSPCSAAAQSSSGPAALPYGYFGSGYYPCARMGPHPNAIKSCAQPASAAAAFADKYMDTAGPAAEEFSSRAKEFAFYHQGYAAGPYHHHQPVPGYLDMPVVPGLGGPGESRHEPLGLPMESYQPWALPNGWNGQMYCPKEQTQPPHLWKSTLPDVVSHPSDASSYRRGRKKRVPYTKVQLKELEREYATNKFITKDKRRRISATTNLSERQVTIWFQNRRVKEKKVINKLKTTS
Assay [5] in a line: inhibitors of hydroxyurea-induced Chk1 phosphorylation, primary screen, imaging, HeLa, phospho-Chk1 antibody, percent positive cells (AID 1186). As to conditions: hydroxyurea-induced phospho-Chk1 immunofluorescence imaging, higher = more signal.
The nature of assay [6]: inhibitors of hydroxyurea-induced Chk1 phosphorylation, primary screen, imaging, HeLa, phospho-Chk1 nuclear intensity (AID 1187). To be noted: hydroxyurea-induced phospho-Chk1 immunofluorescence imaging, higher = more signal.

The structures appear in SMILES notation. Calls of active or inactive are those of the source. Unless noted, the rule behind the calls is not given here.

Regarding `CC(C)C(O)C1C=CC2C(=O)N(C)C(=O)C2N1N(c1ccccc1)c1ccccc1` (stereo not drawn), the values for the composite z-score in assay [1] and in assay [2] were 0.618 (inactive) and 0.123, respectively. Further, the z-score was 0.0202 in assay [3], -4.48 (inactive) in assay [4], 0.307 (inactive) in assay [5] and 0.0802 (inactive) in assay [6].
With `CON(C)C(=O)C=C1C[C@@H](c2cccc(Cl)c2)O[C@@H](c2cccc(Cl)c2)O1`, the values for the composite z-score in assay [1] and in assay [2] were 2.75 (inactive) and 0.454, respectively. Further, the z-score in assay [3] was -2; in assay [4] it was -3.48 (inactive); in assay [5], -0.0938 (inactive); in assay [6], -0.0296 (inactive).
For `C=C(COC)/C(=C/C[C@@H](OC(=O)c1ccncc1)c1cccc(OCCO)c1)c1cnc2ccccc2c1`, the composite z-score was 0.482 (inactive) in assay [1] and 0.763 in assay [2]. The z-score in assay [3] is -2.79; in assay [4], -5.6 (inactive); in assay [5], 0.594 (inactive); in assay [6] it was 0.376 (inactive).
`COCCOC(=O)N1C(=O)[C@@]2(c3cc(C#CC4(O)CCCCCC4)ccc31)[C@H](c1ccccc1OCCO)N1[C@H](c3ccccc3)[C@H](c3ccccc3)OC(=O)[C@H]1[C@@H]2C(N)=O`: the composite z-score is 0.151 (inactive) in assay [1] and 0.774 in assay [2]. Besides, the z-score in assay [3] was -2.07; in assay [4], -2.04 (inactive); in assay [5], 0.141 (inactive); in assay [6] it was -0.377 (inactive).
As to `CC(C)CNC(=O)[C@@]1(c2ccc([N+](=O)[O-])cc2)CC(=O)N(C2CCCCC2)[C@@H]1c1ccc(CO)cc1I`, the composite z-score in assay [1] is 0.551 (inactive); in assay [2], 0.792. Besides, the z-score is -0.923 in assay [3], -4.89 (inactive) in assay [4], 0.093 (inactive) in assay [5] and -0.208 (inactive) in assay [6].
Turning to `COC(=O)C1(Cc2ccccc2)C=C2C(=C(C(C)C)C(=O)C2C)CN1` (stereo not drawn), the results for the composite z-score in assay [1] and in assay [2] were 0.0989 (inactive) and 0.648, respectively. In addition, the z-score in assay [3] was -1.07; in assay [4] it was -9.8 (active); in assay [5], 0.366 (inactive); in assay [6] it was 0.602 (inactive).
Consider `C#CCNC(=O)[C@H](Cc1ccccc1)NC(=O)[C@@H](N=[N+]=[N-])C(C)C`, for which the composite z-score is 0.056 (inactive) in assay [1] and 0.262 in assay [2]. The z-score in assay [3] is -0.765; in assay [4], -0.747 (inactive); in assay [5], 0.744 (inactive); in assay [6], 0.815 (inactive).
Regarding `CCOc1cc(C(O)C2C=CC3C(=O)N(C4CCCCC4)C(=O)C3N2Nc2ccc(OC)cc2)ccc1O` (stereo not drawn), the results for the composite z-score in assay [1] and in assay [2] were 0.0699 (inactive) and 0.486, respectively. Also, the z-score in assay [3] was -0.165; in assay [4], -3.99 (inactive); in assay [5], -0.509 (inactive); in assay [6], -0.813 (inactive).
With `CCOC(=O)C[C@H]1[C@H](OC(=O)c2ccc(-c3ccccc3)cc2)[C@@H](NC(=O)c2ccc3ccccc3c2)c2cc(OCCCO)ccc2N1C(=O)c1ccc2ccccc2n1`, the composite z-score in assay [1] is 0.0454 (inactive); in assay [2], 0.338. For the same compound, the z-score in assay [3] was 0.563; in assay [4], -1.16 (inactive); in assay [5], -0.361 (inactive); in assay [6], -0.561 (inactive).
`CC=CC(O)C1C=CC2C(=O)N(C)C(=O)C2N1Nc1ccc([N+](=O)[O-])cc1[N+](=O)[O-]` (stereo not drawn): the figures for the composite z-score in assay [1] and in assay [2] were 0.32 (inactive) and 0.266, respectively. Besides, the z-score in assay [3] is 0.619; in assay [4], -0.734 (inactive); in assay [5] it was -0.0994 (inactive); in assay [6] it was -0.104 (inactive).
`C=CC[C@@H](OC(=O)Nc1ccc(OC)cc1)c1ccc(OCCO)cc1`: the composite z-score in assay [1] is 0.456 (inactive); in assay [2], -0.543. Moreover, the z-score is 0.663 in assay [3], -5.86 (inactive) in assay [4], -0.867 (inactive) in assay [5] and -0.431 (inactive) in assay [6].
In the case of `COc1ccc(C(O)C2C=CC3C(=O)N(Cc4ccccc4)C(=O)C3N2n2cnnc2)c2ccccc12` (stereo not drawn), the results for the composite z-score in assay [1] and in assay [2] were 1.09 (inactive) and 0.537, respectively. Further, the z-score in assay [3] is -1.05; in assay [4], -1.49 (inactive); in assay [5] it was -0.525 (inactive); in assay [6], -0.966 (inactive).
With `CC(C)CN1C(=O)[C@@]2(Cc3ccccc31)c1ccccc1C(=O)N(Cc1ccccc1C(F)(F)F)[C@H]2c1ccc(CO)cc1`, the results for the composite z-score in assay [1] and in assay [2] were -0.334 (inactive) and -0.0449, respectively. The z-score is -0.141 in assay [3], 0.0026 (inactive) in assay [4], -0.417 (inactive) in assay [5] and -0.408 (inactive) in assay [6].
For `C=C(COC)/C(=C/C[C@@H](OC(=O)c1ccncc1)c1ccc(CO)o1)c1cnc2ccccc2c1`, the values for the composite z-score in assay [1] and in assay [2] were 0.86 (inactive) and 0.726, respectively. Moreover, the z-score in assay [3] was -0.58; in assay [4], -5.9 (inactive); in assay [5] it was 0.496 (inactive); in assay [6] it was 0.671 (inactive).
As to `C[C@]1(C(=O)NCCN2CCOCC2)c2ccccc2C(=O)N(Cc2ccc(OC(F)(F)F)cc2)[C@H]1c1ccc(CO)cc1`, the composite z-score in assay [1] was -0.0513 (inactive); in assay [2], 0.466. Further, the z-score was -1.08 in assay [3], -4.78 (inactive) in assay [4], -0.198 (inactive) in assay [5] and -0.0723 (inactive) in assay [6].
With `CCCc1cccc(=O)o1`, the composite z-score in assay [1] is 0.684 (inactive); in assay [2], -0.0514. The z-score was 0.581 in assay [3], -1.77 (inactive) in assay [4], 0.0999 (inactive) in assay [5] and 0.549 (inactive) in assay [6].
`CC(C)C(=C=CC[C@@H](O)c1ccccc1OCCO)C[C@@H](O)COCc1ccccc1`: the results for the composite z-score in assay [1] and in assay [2] were 0.493 (inactive) and 0.401, respectively. Also, the z-score in assay [3] is -1.47; in assay [4] it was -4.7 (inactive); in assay [5], -0.476 (inactive); in assay [6] it was 1.12 (inactive).
As for `O=C(CS)NCCCCCCNC(=O)[C@H]1C[C@H]2C(=O)N[C@@H](Cc3ccccc3)C(=O)N2[C@H]1c1cccc(OCCO)c1`, the composite z-score in assay [1] was 0.168 (inactive); in assay [2] it was 0.825. For the same compound, the z-score in assay [3] is 0.107; in assay [4], -1.03 (inactive); in assay [5], -0.0078 (inactive); in assay [6], 0.671 (inactive).
Take `CN(C)CCCCNC(=O)[C@H]1C[C@H]2C(=O)N[C@@H](CCCCN(C)C)C(=O)N2[C@H]1c1cccc(OCCO)c1`: the figures for the composite z-score in assay [1] and in assay [2] were 1.64 (inactive) and 0.675, respectively. For the same compound, the z-score in assay [3] was 0.649; in assay [4], -3.26 (inactive); in assay [5], 0.368 (inactive); in assay [6], 0.217 (inactive).
As to `CCOC(=CC(=O)OC)CC(O)c1cccc(Cl)c1` (stereo not drawn), the composite z-score in assay [1] is 2.68 (inactive); in assay [2], 0.893. For the same compound, the z-score is -0.368 in assay [3], -3.53 (inactive) in assay [4], -0.119 (inactive) in assay [5] and 0.219 (inactive) in assay [6].
With `C[C@]1(C(=O)O)c2ccccc2C(=O)N(Cc2ccccc2)[C@H]1c1ccc(CO)cc1`, the figures for the composite z-score in assay [1] and in assay [2] were -0.339 (inactive) and 0.416, respectively. For the same compound, the z-score in assay [3] is -0.393; in assay [4], -1.72 (inactive); in assay [5], -0.107 (inactive); in assay [6], 0.194 (inactive).
Regarding `COC(=O)[C@@]1(Cc2ccc(OC)cc2)[C@H]2c3cc(C(=O)N4CCCC4)n(CCc4cc5ccccc5[nH]4)c3C[C@H]2CN1C(=O)c1ccccc1`, the results for the composite z-score in assay [1] and in assay [2] were 1.64 (inactive) and 0.685, respectively. Further, the z-score is -1.66 in assay [3], -1.91 (inactive) in assay [4], -0.203 (inactive) in assay [5] and -0.0973 (inactive) in assay [6].
For the compound `Cc1ccc(S[C@]2(C(=O)NC(C)C)CC(=O)N(C3Cc4ccccc4C3)[C@@H]2c2ccc(CO)cc2I)cc1`, the results for the composite z-score in assay [1] and in assay [2] were -0.325 (inactive) and 0.86, respectively. The z-score is -0.619 in assay [3], -2.24 (inactive) in assay [4], 0.425 (inactive) in assay [5] and 0.191 (inactive) in assay [6].

The values above are taken from PubChem BioAssay.
